# Assay results reported in the supplement of paper PMC6555819.
# Key:
# Test in all cases: PBM binding z-score (relative to random genomic background probes); higher = stronger binding; sequences stand for … in GC…GCGATTGACAGCGTAGAATGAAGG
# [1] = tested on: PPARg:RXRa DBDmut IVT, anti-RXR (DBD mutation: RXRa K156A/R161A, NR concentration 270 nM, RXRa partner concentration 90 nM)
# In short: (§1)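 Binding z-scores take random background probes as their reference. They come from custom Agilent 4×180K protein-binding microarrays incubated 1 h with ligand-free nuclear receptor dimers, with antibodies against each partner (one per run) detecting binding. Scanned fluorescence was regression-normalized.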
# [2] = tested on: PPARg:RXRa IVT, anti-PPARg (NR concentration 270 nM, RXRa partner concentration 90 nM)
# In short: as §1
# [3] = tested on: PPARg DBDmut:RXRa IVT, anti-PPARg (DBD mutation: PPARg1 K132A/R137A, NR concentration 270 nM, RXRa partner concentration 90 nM)
# In short: as §1
# [4] = tested on: PPARg DBDmut IVT, anti-PPARg (DBD mutation: PPARg1 K132A/R137A, NR concentration 270 nM)
# In short: as §1
# [5] = tested on: PPARg homodimer (NR concentration 180 nM)
# In short: as §1
# [6] = tested on: PXR homodimer (NR concentration 270 nM)
# In short: as §1
# [7] = tested on: RARa:RXR (NR concentration 270 nM, RXRa partner concentration 90 nM)
# In short: as §1
# [8] = tested on: RARa homodimer (NR concentration 270 nM)
# In short: as §1
# [9] = tested on: RARb:RXRa (NR concentration 270 nM, RXRa partner concentration 90 nM)
# In short: as §1
# [10] = tested on: RARb homodimer (NR concentration 270 nM)
# In short: as §1
# [11] = tested on: RARg:RXRa (NR concentration 270 nM, RXRa partner concentration 90 nM)
# In short: as §1
# [12] = tested on: RARg homodimer (NR concentration 270 nM)
# In short: as §1
# [13] = tested on: RXRa DBDmut IVT, anti-RXR (DBD mutation: RXRa K156A/R161A, NR concentration 90 nM)
# In short: as §1
# [14] = tested on: RXRa homodimer (NR concentration 180 nM)
# In short: as §1
# [15] = tested on: THRa:RXRa (NR concentration 90 nM, RXRa partner concentration 90 nM)
# In short: as §1
# [16] = tested on: THRa homodimer (NR concentration 90 nM)
# In short: as §1
# [17] = tested on: VDR homodimer (NR concentration 270 nM)
# In short: as §1
# [18] = tested on: PXR:RXRa (NR concentration 270 nM, RXRa partner concentration 90 nM)
# In short: as §1
# [19] = tested on: VDR:RXRa (NR concentration 270 nM, RXRa partner concentration 90 nM)
# In short: as §1
Sequence,PBM binding z-score [1],PBM binding z-score [2],PBM binding z-score [3],PBM binding z-score [4],PBM binding z-score [5],PBM binding z-score [6],PBM binding z-score [7],PBM binding z-score [8],PBM binding z-score [9],PBM binding z-score [10],PBM binding z-score [11],PBM binding z-score [12],PBM binding z-score [13],PBM binding z-score [14],PBM binding z-score [15],PBM binding z-score [16],PBM binding z-score [17],PBM binding z-score [18],PBM binding z-score [19]
CGTCAACGTTCAACTAAGGTAACGTAAAGCACGC,-0.0681,0.225,0.181,-0.155,0.349,-0.0969,2.07,0.331,0.991,0.8,0.496,0.603,0.449,0.587,3.84,1.68,0.137,–,–
CCTTACGGGTCAAGGTTATCGCACGGGTGGTACG,2.42,3.71,0.643,-0.085,2.19,0.106,4.53,0.512,4.2,3.58,5.02,5.11,1.31,5.6,3.15,1.02,1.69,–,–
ATATGTAGGTTACATCGGGGTCATTCAGGCTATG,7.87,7.63,3.44,3.24,3.92,10.3,7,1.93,3.25,4.16,5.65,3.14,2.56,6.42,4.32,3.16,6.17,–,–
AGAATGAGGTTATACGTAGGTCAGGGAAGAAAGT,3.82,2.92,1.18,0.81,3.44,0.992,4.71,0.747,3.19,3.18,6.03,2.35,1.74,3.96,3.74,1.44,1.87,–,–
CGTCCAAGGTCATACGAGGTCAGTGAAGACAGAT,3.46,4.63,1.25,0.789,5.5,9.7,6.69,2.69,5.43,5.34,7.02,7.58,4.29,6.94,5.39,4.43,5.82,–,–
AATACAGGGTCATTAGGCCAGAGTAGGTACGAAT,3.37,4.54,1.38,0.677,2.55,0.493,4.48,1.06,4.04,2.95,4.94,4.39,3.84,5.53,3.28,1.07,3.17,–,–
ATATGGAGGTTAGCTGGGGTCATTCAGACTAGGC,2.62,2.93,1.36,1.19,2.73,5.39,5.62,1.8,3.66,4.32,4.94,3.85,2.22,6.26,5.44,3.66,5.52,–,–
CCTACTGGGCCAAAAAGGCCATTGATGCCGATAA,2.77,2.4,0.199,-0.751,0.287,-0.211,-0.0899,-0.317,0.816,0.855,0.216,0.242,-0.537,-0.173,0.0885,-0.514,-0.0566,–,–
AGAACGAGGGCAATGAGTTCATAGCACGGGTGGC,3.4,3.12,0.564,0.148,0.482,15.2,2.56,0.017,2.79,2.84,2.78,2.56,3.91,2.42,2.58,0.398,10.3,–,–
GGAACGGGGGCAAGTTGATAGCAGAGTTTGATGG,4.41,5.53,10.8,12.6,2.77,2.97,2.7,2.02,3.54,2.35,3.33,3.16,3.37,2.6,2.51,1.27,4.04,–,–
CCGTACGGGTCAAGGTTATAGCACGGGTGGTACG,0.0598,2.11,-0.559,-1.41,1.37,0.0308,4.49,-0.0555,4.09,3.24,4.93,4.6,0.337,5.61,3.09,0.588,1.37,–,–
CTTTACGGGTCAAGGTTATAGCACGGGTGGTACG,3.74,4.39,1.72,1.23,2.84,0.731,4.6,0.604,4.17,3.7,5.18,5.01,1.93,5.61,3.26,1.1,1.77,–,–
ATCGAAAGGTCGAAGGTGACTATACCCACCCGAA,0.283,2.43,0.926,0.616,2.37,0.106,4.31,0.973,3.79,2.48,4.16,3.63,1.17,4.99,2.33,0.209,0.592,–,–
ATCAAAAGGTCGAAGGTGAGTATACCCACCCGAA,0.661,2.86,1.48,0.784,2.7,-0.118,4.72,0.445,4.05,2.75,4.51,4.34,1.27,5.55,2.26,-0.268,0.86,–,–
CGTCCGAGGTCAAAGGTCAGTGAAGAGATGACGG,4.36,6.35,2.87,3.81,5.95,3.02,8.81,4.96,5.93,5.1,8.9,8.05,4.57,10.3,4.89,2.7,4.73,–,–
GCTCGGGGGACAAGGTCAGAGCTTTGTCCGTAGA,2.28,3.25,1.23,1.71,1.58,0.127,3.59,-0.41,3.92,3.12,4.71,4.55,1.43,3.63,3.48,1.91,1.47,–,–
ATATGTAGGTCAGCTGGGGTCATTCAGACTAGGC,8.08,8.21,5.33,2.2,4.29,5.2,6.74,1.6,4.57,5.26,6.13,6.32,2.43,6.85,5.44,3.41,5.57,–,–

Sequence,PBM binding z-score [1],PBM binding z-score [2],PBM binding z-score [3],PBM binding z-score [4],PBM binding z-score [5],PBM binding z-score [6],PBM binding z-score [7],PBM binding z-score [8],PBM binding z-score [9],PBM binding z-score [10],PBM binding z-score [11],PBM binding z-score [12],PBM binding z-score [13],PBM binding z-score [14],PBM binding z-score [15],PBM binding z-score [16],PBM binding z-score [17],PBM binding z-score [18],PBM binding z-score [19]
ATATGTAGGATATCGGGTCATTCAGTTTGCGCAT,3.29,4.09,1.47,1.41,1.07,4.53,2.53,1.03,1.66,2.18,1.75,1.44,1.12,2.23,3.15,2.18,2.6,–,–
ACTAGTAGGTCAGCTGAGGTCACACACAATTCGG,7.68,7.77,2.63,2.31,6.08,4.54,6.25,4.07,5.01,5.47,6.45,7.1,2.43,6.29,–,5.63,5.23,–,–
ATCTCTAGGTTAAAGTTCAGTGAATCCCGAGGAT,4.45,5.47,1.98,1.29,2.11,1.85,3.99,1.65,3.28,2.94,3.52,3.27,1.18,4.46,2.3,0.775,3.12,–,–
AATACAGGGTCACTGGGCCAGAGTAGGTACGAAT,4.06,5.96,1.16,2.2,3.2,0.0493,4.88,1.05,4.3,3.72,5.73,5.37,2.35,6.2,3.59,1.3,2.73,–,–
AATACAGGGTCACTTGGCCAGAGTAGGTACGAAT,2.55,4.18,1.56,1.27,1.58,0.166,4.1,0.292,4.23,3.25,5.22,5.19,3.11,5.25,3.37,1.15,2.85,–,–
ATATGTAGGTTACATCCGAGTCATTCAGGCTATG,6.76,7.07,4.51,3.39,0.982,0.05,0.757,0.574,0.973,0.405,0.915,1.04,0.858,1.04,0.785,0.511,0.236,–,–
AATACAGGGTCACTAGGCCAGAGTGGGTACGAAT,3.88,5.89,2.29,2.32,2.94,0.0148,4.01,0.459,4.03,3.17,5.09,4.79,2.59,5.4,3.29,1.4,3.06,–,–
CCTACTGGGCCAAAGGTCTTTGATTCCAATGCTC,5.05,5.18,0.12,-0.165,0.366,-0.504,0.354,-0.497,0.448,0.557,0.154,0.0453,-0.198,0.321,0.0869,-0.594,-0.573,–,–
AGTCAAAGTTCAGGACGAGGTCACGTAAAGCACG,0.746,3.73,0.593,0.7,5.05,7.95,–,2.01,–,5.39,–,7.28,3.45,6.81,–,4.95,5.43,–,–
CGAATTAGGTCACCAGGACAGTGAAGAGGTTGGA,8.17,8.71,–,2.04,2.36,0.578,2.92,0.711,4.52,3.77,4.66,5.28,1.56,3.42,3.98,2.96,0.575,1.78,2.06
CGAACTAGGTCAAAGTACAGTGAAAGGCGACGTA,7.91,8.47,–,3.06,1.65,-0.31,2.5,-0.202,3.84,2.8,4.13,4.62,2,3.1,2.57,0.294,0.766,1.58,1.84
ATATGTAGGTTAGGGTCACTCAGAAAGTAGGGAA,6.7,6.76,–,1.93,3.25,1.5,4.51,1.73,3.8,3.57,3.98,3.56,1.74,5.09,4.21,3.46,2.6,3.88,3.98
ACTAGTGGGTCAGCTGAGGTCACACACAATTCGG,6.51,6.96,1.71,0.986,4.18,1.68,5.69,1.85,4.45,5.07,5.77,6.44,1.74,5.48,–,4.71,4.55,–,–
CGAACTAGGGCACCAGGACAGTGAAGAGGTTGGA,7.2,6.94,–,-0.192,0.184,-0.309,-0.404,-1.02,1.42,0.758,0.748,1.34,0.0116,0.278,1.05,0.327,-0.274,-0.709,-0.582
CGTCCAAGGTCAGAGAGGTCATTGAATGCCGAGT,2.72,3.6,0.144,-1.01,2.82,13.6,6.68,0.848,–,5.86,6.66,6.96,3.6,6.75,–,3.35,7.43,–,–
TTACCAAGGTCAGCTGAGGTCGTTGATCCAACTC,2.24,3.75,0.41,0.114,1.8,3.87,4.4,0.314,5.06,4.61,5.52,6.14,2.79,4.69,–,3.51,4.14,–,–
